Among the data in ChEMBL document CHEMBL3988442, “University of Dundee, Small-Polar-MMV Screening Library” (2021) are Percent Effect values, retold here.

The target of the test is T1, Aspartate--tRNA(Asp/Asn) ligase (Mycobacterium tuberculosis (strain ATCC 25618 / H37Rv)) (UniProt P9WFW3).
T1 sequence (whole entry): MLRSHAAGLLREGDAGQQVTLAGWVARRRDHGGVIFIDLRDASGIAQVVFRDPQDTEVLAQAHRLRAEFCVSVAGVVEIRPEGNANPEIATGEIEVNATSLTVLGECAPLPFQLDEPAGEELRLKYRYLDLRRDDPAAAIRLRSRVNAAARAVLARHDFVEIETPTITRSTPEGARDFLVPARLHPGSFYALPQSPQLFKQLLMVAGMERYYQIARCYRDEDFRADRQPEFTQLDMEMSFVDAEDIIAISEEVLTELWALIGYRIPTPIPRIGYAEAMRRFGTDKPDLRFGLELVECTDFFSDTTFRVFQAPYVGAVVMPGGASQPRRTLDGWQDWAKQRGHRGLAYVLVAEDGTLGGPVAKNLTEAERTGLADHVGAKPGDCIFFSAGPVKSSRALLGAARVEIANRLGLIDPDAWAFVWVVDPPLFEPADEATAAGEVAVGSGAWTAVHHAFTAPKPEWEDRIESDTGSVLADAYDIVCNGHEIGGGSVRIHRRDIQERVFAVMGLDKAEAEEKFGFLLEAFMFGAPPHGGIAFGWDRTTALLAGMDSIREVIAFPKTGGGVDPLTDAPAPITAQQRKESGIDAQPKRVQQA
The experiment in a line: Assay for Asp RNA synthetase-1 from Mycobacterium tuberculosis. Format: functional. Further details: scale not given: in the data most compounds retested in dose-response had high values. The conditions noted are these: 30 µM.
In the case of `Cc1ccc2ncnc(N3CCOCC3c3c(C)nn(C)c3C)c2c1` (stereo not given), the Percent Effect is -0.356%.

Turning to `CCCC(C)CN1CCC(n2cc(C3CCCC3)nn2)CC1` (stereo not given), the Percent Effect turned out to be 2.26%.

As for `CC(C)c1noc(CN2CCC3(CCCO3)CCC2=O)n1` (stereo not given), the Percent Effect is -1.21%.

`CN(C)c1ccc(CCNC(=O)C2CCC(=O)N(C3CCCC3)C2)cc1` (stereo not given): the Percent Effect is -4.1%.

For the molecule `Cc1cc(F)ccc1CN1CCC(O)(CN2CCCCC2)C1` (stereo not given), the Percent Effect is -0.747%.

`c1ccc2c(N3CCCCC3Cn3cncn3)ncnc2c1` (stereo not given): the Percent Effect turned out to be 0.172%.

As for `CCNC(=O)c1ccc(N2CCCC(c3nccn3C(C)C)C2)nc1` (stereo not given), the Percent Effect was -3.8%.

In the case of `CN(Cc1ccccc1)C1(C(=O)O)Cc2ccccc2C1`, the Percent Effect was -1.53%.

In the case of `CN1C(=O)CC(C(=O)O)C12CCN(Cc1ccc(F)cc1Cl)CC2` (stereo not given), the Percent Effect was -1.07%.

With `CCN(CC)CC(=O)NCCc1csc(N2CCCC2)n1`, the Percent Effect came out at 1.28%.

In the case of `Cc1cc(NC(=O)Cn2cc(C#N)c(=O)c3cc(Br)ccc32)no1`, the Percent Effect was -2.42%.

In the case of `O=C(CCc1c[nH]cn1)N1CC[C@@H](c2ccc3ccccc3c2)[C@H](O)C1`, the Percent Effect was -0.632%.

In the case of `COc1ccc(-c2nc(CN3CCOCS3(=O)=O)c(C)o2)cc1`, the Percent Effect was -1.67%.

In the case of `O=C(O)c1ccc(F)c(S(=O)(=O)Nc2ccc(-n3cccn3)c(Cl)c2)c1`, the Percent Effect is -5.11%.

Turning to `O=C1N(Cc2cccc(F)c2F)CCCC1(O)CNC1CCCC1` (stereo not given), the Percent Effect is -0.655%.

On to `CCN(CC(=O)NC)C(=O)Cc1nc(-c2ccco2)oc1C`, for which the Percent Effect is -4.7%.

Take `Cc1ccc(CNCc2nnc3n2CCCC3C(F)(F)F)s1` (stereo not given): the Percent Effect came to 4.24%.

For `Cc1cc(C2CCCN2C(=O)NCc2cccc(F)c2)on1` (stereo not given), the Percent Effect is -1.23%.

With `O=C(NCCc1cccc(O)c1)NC1CCN(c2ccccc2)C1=O` (stereo not given), the Percent Effect is -2.7%.

As for `CCNC(=O)NC(=O)CSC(C)c1ccccc1F` (stereo not given), the Percent Effect is 2.19%.

As for `Cc1nonc1CN(C)CC1(O)CCCN(CCC2CCCCC2)C1=O` (stereo not given), the Percent Effect is 0.149%.

As to `Cc1nc(C)n(CC2CCCCN2CC(=O)Nc2nncs2)n1` (stereo not given), the Percent Effect is -3.83%.

For the molecule `CN(C)CCCNC(=O)c1cc(Br)c2c(c1)OCCO2`, the Percent Effect is 0.724%.

As for `Cc1ccc(S(=O)(=O)NCCNC(=O)c2ccoc2)cc1F`, the Percent Effect was -4.4%.

For the molecule `CCNC(=O)c1cnc(Cc2ccc(F)cc2)s1`, the Percent Effect was -3.94%.

For the molecule `CCOCCn1nnc(C2(NC(=O)c3ccccc3)CCCC2)n1`, the Percent Effect is -3.44%.

Consider `CCn1nc(C)c(CNC(=O)c2cn(CC3CCCO3)nn2)c1C` (stereo not given), for which the Percent Effect was -4.13%.

Turning to `Cc1cc(F)ccc1OC1(C(=O)O)CCN(Cc2cccnc2N)CC1`, the Percent Effect was -3.76%.

For the molecule `C[S+]([O-])CCCNC(=O)c1cc(Br)c2c(c1)OCCO2` (stereo not given), the Percent Effect is -1.74%.

With `CC(=O)c1cn(CC(=O)NC(C(=O)O)C(C)C)c2ccccc12` (stereo not given), the Percent Effect was -0.402%.

For `COC(=O)CCN1CCCC1c1cccc2c1OCCO2` (stereo not given), the Percent Effect was -1.34%.

Consider `COC1CCN(C(=O)c2c(Cl)c3ccccc3n2C)CC1`, for which the Percent Effect is -5.5%.

With `CN(C)CCn1c(=O)oc2ccc(NC(=O)C3CCCO3)cc21` (stereo not given), the Percent Effect was -2.08%.

Turning to `CSC(C)(C)CNC(=O)NC1CCSCC1`, the Percent Effect was determined as 0.103%.

For the molecule `Cc1n[nH]c(C2CN(CC(=O)NCc3ccco3)CCO2)n1` (stereo not given), the Percent Effect turned out to be 0.448%.

Consider `Cc1ccc(N2CCCC(N(C)Cc3cc(C)no3)C2)nn1` (stereo not given), for which the Percent Effect was -1.94%.

Regarding `CC(C)SCC(=O)N1CCc2c(nc(N(C)C)nc2N(C)C)C1`, the Percent Effect is -3.12%.

For `CCc1nc(NS(=O)(=O)c2cc(C)ccc2F)no1`, the Percent Effect is -2.52%.

In the case of `CN1CCN(C(CNC(=O)CCn2cccn2)c2cccs2)CC1` (stereo not given), the Percent Effect was -1.05%.

As to `CSC(C)(C)CNC(=O)NC1CCN(C)CC1`, the Percent Effect is -4.75%.
